Holding throughout (experiment): NCI-60 one-dose screen, 48 h (100 = growth as untreated, 0 = no growth, -100 = all killed)
For one assay, the system named is NCI-H23 lung. The conditions noted are these: 10 µM unless noted.
The test system of another assay is NCI-H226 lung. The conditions noted are these: 10 µM unless noted.
The test system of another assay is MDA-MB-231 breast. The conditions noted are these: 10 µM unless noted.
For a further assay, the system named is SF-539 CNS. The conditions noted are these: 10 µM unless noted.
In another assay the test system is HCT-15 colon. The conditions noted are these: 10 µM.
The next assay concerns HT29 colon. The conditions noted are these: 10 µM unless noted.
A further assay deals with SNB-75 CNS. The conditions noted are these: 10 µM unless noted.
In a further assay the test system is PC-3 prostate. The conditions noted are these: 10 µM unless noted.
The test system of another assay is SK-MEL-5 melanoma. The conditions noted are these: 10 µM unless noted.
Another assay has as its system UACC-62 melanoma. The conditions noted are these: 10 µM unless noted.
The subject of a further assay is SK-MEL-28 melanoma. The conditions noted are these: 10 µM unless noted.
Another assay relates to SN12C renal. The conditions noted are these: 10 µM unless noted.
The subject of the next assay is ACHN renal. The conditions noted are these: 10 µM unless noted.
For the next assay, the system named is OVCAR-8 ovarian. The conditions noted are these: 10 µM unless noted.
For another assay, the system named is OVCAR-3 ovarian. The conditions noted are these: 10 µM unless noted.
The test system of a further assay is NCI/ADR-RES ovarian. The conditions noted are these: 10 µM unless noted.
For a further assay, the system named is MDA-MB-435 melanoma. The conditions noted are these: 10 µM unless noted.
The test system of another assay is MCF7 breast. The conditions noted are these: 10 µM unless noted.
The test system of a further assay is KM12 colon. The conditions noted are these: 10 µM unless noted.
A further assay deals with SF-268 CNS. The conditions noted are these: 10 µM unless noted.

This is part of a sample that, as a whole, favours compounds with a hit. Of some 83,000 tested, about 20% had one in any assay.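 96-well plates, one dose, 48 hours. Percent growth reported; active if below 10.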 A number with no mark means an inactive call. Active and inactive are the calls of the source.

Turning to `O=C(CCF)c1ccc(O)cc1`, the growth in the assay with NCI-H23 lung was 94%; in the assay with NCI-H226 lung, 105%; with MDA-MB-231 breast, 113%; in the assay with SF-539 CNS, 103%; with HCT-15 colon, 102%; with HT29 colon, 98.2%. Besides, the growth in the assay with SNB-75 CNS is 96.9%; with PC-3 prostate it was 98%; with SK-MEL-5 melanoma it was 117%; with UACC-62 melanoma, 106%; in the assay with SK-MEL-28 melanoma, 113%; in the assay on SN12C renal, 100%. Further, the growth with ACHN renal is 106%; in the assay with OVCAR-8 ovarian, 99.2%; in the assay with OVCAR-3 ovarian, 109%; with NCI/ADR-RES ovarian it was 105%; in the assay on MDA-MB-435 melanoma it was 104%; in the assay with MCF7 breast it was 101%. In addition, in the assay with KM12 colon, the growth was 106%.

`CCOC(=O)Nc1cc(Cl)c([N+](=O)[O-])c(NC(=O)OCC)n1`: the growth in the assay with NCI-H23 lung is 87.8%; in the assay on NCI-H226 lung, 100%; in the assay on MDA-MB-231 breast, 108%; in the assay on SF-268 CNS it was 75.2%; in the assay with SF-539 CNS, 107%; with HT29 colon it was 82.5%. The growth in the assay on SNB-75 CNS is 97.3%; in the assay with PC-3 prostate, 92.2%; in the assay on SK-MEL-5 melanoma, 91.8%; with UACC-62 melanoma it was 82.6%; in the assay with SK-MEL-28 melanoma it was 79%; with SN12C renal, 96.5%. The growth was 53.6% with ACHN renal; 64.6% in the assay with OVCAR-8 ovarian; 103% with OVCAR-3 ovarian; 102% with NCI/ADR-RES ovarian; 65.4% in the assay with MDA-MB-435 melanoma; 51.4% in the assay on MCF7 breast. For the same molecule, the growth in the assay on KM12 colon was 71.3%.

Turning to `CC1CC=CCC12C(=O)NC(=S)NC2=O` (configuration not stated), the growth is 113% in the assay on NCI-H23 lung; 102% in the assay on NCI-H226 lung; 117% in the assay with MDA-MB-231 breast; 115% in the assay on SF-268 CNS; 98.8% in the assay with SF-539 CNS; 103% in the assay on HCT-15 colon. The growth is 107% with HT29 colon; 81.4% with SNB-75 CNS; 98.4% in the assay on PC-3 prostate; 103% in the assay on SK-MEL-5 melanoma; 105% in the assay on UACC-62 melanoma; 101% with SK-MEL-28 melanoma. Also, the growth with SN12C renal was 99.8%; in the assay with ACHN renal, 106%; in the assay on OVCAR-8 ovarian, 104%; in the assay with OVCAR-3 ovarian it was 118%; with NCI/ADR-RES ovarian it was 113%; in the assay on MDA-MB-435 melanoma it was 106%. Also, the values for the growth in the assay with MCF7 breast and in the assay with KM12 colon were 105% and 116%, respectively.

As to `CC(=O)[O][Hg][CH2]C1(C)COC(C)([CH2][Hg][O]C(C)=O)CO1` (configuration not stated), the growth in the assay on NCI-H23 lung was 65.4%; in the assay on NCI-H226 lung, 86.7%; in the assay with MDA-MB-231 breast, 42.8%; in the assay with SF-268 CNS, 88.2%; in the assay with SF-539 CNS, -87.2% (active); with HCT-15 colon it was -94% (active). Further, the growth in the assay with HT29 colon is -25.6% (active); with SNB-75 CNS, 38%; in the assay with PC-3 prostate, 89.5%; with SK-MEL-5 melanoma, -35.9% (active); with UACC-62 melanoma, 95.8%; with SK-MEL-28 melanoma, 18.3%. The growth with SN12C renal was -87.1% (active); in the assay on ACHN renal, 63.1%; with OVCAR-8 ovarian, 50.7%; in the assay with OVCAR-3 ovarian, -100% (active); with NCI/ADR-RES ovarian, 94.9%; in the assay on MDA-MB-435 melanoma it was -2.3% (active). Also, the growth in the assay with MCF7 breast was -81.1% (active).

Regarding `N#Cc1ncc(/N=C/c2ccc(N(CCCl)CCCl)cc2)s1`, the growth with NCI-H23 lung is 58.2%; with NCI-H226 lung, -19.1% (active); in the assay on MDA-MB-231 breast, 94.5%; in the assay with SF-268 CNS it was 65.5%; in the assay on SF-539 CNS, 40.7%; in the assay with HCT-15 colon it was 50.6%. In addition, the growth is 91.6% in the assay with HT29 colon; 61.6% with SNB-75 CNS; 66.9% in the assay with PC-3 prostate; 88.4% in the assay on SK-MEL-5 melanoma; 32% in the assay on UACC-62 melanoma; 102% with SK-MEL-28 melanoma. The growth with SN12C renal is 55.9%; in the assay on ACHN renal, 33.8%; in the assay on OVCAR-8 ovarian it was 78.3%; in the assay with OVCAR-3 ovarian it was 78.5%; in the assay on NCI/ADR-RES ovarian, 70.8%; in the assay with MDA-MB-435 melanoma, 87.8%. Moreover, the growth is 48.7% with MCF7 breast and 95.3% in the assay on KM12 colon.

Consider `COc1cc[c]([Hg][Cl])cc1`, for which the growth in the assay with NCI-H23 lung is 47%; in the assay with NCI-H226 lung, 100%; in the assay on MDA-MB-231 breast, 46.2%; in the assay with SF-268 CNS, 56.8%; in the assay on SF-539 CNS, 85.2%; with HCT-15 colon, -42.8% (active). The growth in the assay with HT29 colon was 48.5%; with SNB-75 CNS, 50.5%; with PC-3 prostate it was 77.6%; in the assay on SK-MEL-5 melanoma it was 30.5%; with UACC-62 melanoma, 12.5%; in the assay with SK-MEL-28 melanoma, 20.7%. In addition, the growth with SN12C renal was -6.35% (active); in the assay with ACHN renal, 86.5%; in the assay with OVCAR-8 ovarian, 69.8%; with OVCAR-3 ovarian, -71.5% (active); with NCI/ADR-RES ovarian, 86.2%; in the assay with MDA-MB-435 melanoma it was 34.3%. Moreover, the growth is 27.9% in the assay on MCF7 breast and 102% with KM12 colon.

As to `NC(=O)C(Br)CBr` (configuration not stated), the growth with NCI-H23 lung is 24.1%; in the assay on NCI-H226 lung it was -18.8% (active); with MDA-MB-231 breast, 14.3%; with SF-268 CNS, -23.1% (active); with SF-539 CNS it was 39.2%; in the assay on HCT-15 colon it was -7.98% (active). Besides, the growth with HT29 colon is -21.8% (active); in the assay with SNB-75 CNS, 103%; in the assay with PC-3 prostate, 13.9%; with SK-MEL-5 melanoma, 55.6%; in the assay on UACC-62 melanoma it was 19.9%; with SK-MEL-28 melanoma it was -28% (active). Also, the growth was 22% in the assay on SN12C renal; -76.2% (active) in the assay with ACHN renal; -24.1% (active) in the assay with OVCAR-8 ovarian; -85.1% (active) in the assay with OVCAR-3 ovarian; 15.3% with NCI/ADR-RES ovarian; -73.3% (active) with MDA-MB-435 melanoma. Moreover, the values for the growth in the assay on MCF7 breast and with KM12 colon were 2.57% (active) and 71.4%, respectively.

As for `Nc1ncnc2c1c(C(=O)NO)cn2C1OC(CO)C(O)C1O` (configuration not stated), the growth with NCI-H23 lung is -4.58% (active); with NCI-H226 lung it was 13.6%; with MDA-MB-231 breast it was -6.16% (active); with SF-268 CNS it was -24.7% (active); in the assay with SF-539 CNS, -32.4% (active); with HCT-15 colon it was -9.1% (active). In addition, the growth is 7.07% (active) in the assay with HT29 colon; 4.46% (active) in the assay on SNB-75 CNS; -20.9% (active) in the assay on PC-3 prostate; -93% (active) in the assay with SK-MEL-5 melanoma; -86.1% (active) in the assay on UACC-62 melanoma; -52.3% (active) in the assay on SK-MEL-28 melanoma. The growth with SN12C renal was -31.9% (active); with ACHN renal it was -15.4% (active); in the assay with OVCAR-8 ovarian, -20.2% (active); in the assay with OVCAR-3 ovarian, -49.3% (active); in the assay with NCI/ADR-RES ovarian it was 2.24% (active); with MDA-MB-435 melanoma it was -72% (active). Further, the growth with MCF7 breast was -47.3% (active); with KM12 colon, -29.9% (active).

With `O1[As]2O[As]3O[As]1O[As](O2)O3`, the growth in the assay with NCI-H23 lung was 6.46% (active); in the assay with NCI-H226 lung it was 0.918% (active); in the assay on MDA-MB-231 breast it was -22.8% (active); with SF-268 CNS, 5.42% (active); in the assay with SF-539 CNS, -4.27% (active); in the assay on HCT-15 colon, -23.4% (active). The growth is -21.1% (active) in the assay with HT29 colon; -0.103% (active) in the assay on SNB-75 CNS; 10.7% in the assay with PC-3 prostate; -91.5% (active) in the assay with SK-MEL-5 melanoma; -53.3% (active) with UACC-62 melanoma; -17.6% (active) in the assay with SK-MEL-28 melanoma. Further, the growth with SN12C renal was 4.31% (active); in the assay with ACHN renal, 28%; in the assay with OVCAR-8 ovarian, 4.6% (active); in the assay with OVCAR-3 ovarian, -35.3% (active); with NCI/ADR-RES ovarian, 13.8%; with MDA-MB-435 melanoma, 14.1%. The values for the growth with MCF7 breast and with KM12 colon were 6.19% (active) and 39%, respectively.

Values taken from PubChem BioAssay (NCI).
